“And” between values parts separate entries of the source, which are not always exact repeats. Equal values may be shown once. Results filed as inconclusive are left out. Some compounds were tested as several samples or in several runs, with calls that do not always agree. The source made the active and inactive calls. Rule for the calls, unless noted: active = hit-call score of the fitted dose curve at least 0.9, where 1 is the maximum; inactive = score below 0.9.
Columns and labels:
[1] = target: human RAR-related Orphan Receptor gamma (RORg), RORC (gene 6097) (UniProt P51449); assay: ATG_RORg_TRANS: Attagene TRANS-FACTORIAL HepG2 Assay for human RAR-related Orphan Receptor gamma (RORg) (AID 2283011; active = hit-call score of the fitted dose curve at least 0.9, where 1 is the maximum)
Method in brief: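 Chimeric RORg-Gal4 transactivation in transfected HepG2; 24 h exposure; RT-PCR/capillary electrophoresis readout of reporter mRNA, DMSO baseline.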

[2] = target: Retinoic acid receptor RXR-alpha (Homo sapiens) (UniProt P19793); assay: ATG_RXRa_TRANS: Attagene TRANS-FACTORIAL HepG2 Assay for human Retinoid X Receptor alpha (RXRa) (AID 2283012; active = hit-call score of the fitted dose curve at least 0.9, where 1 is the maximum)
Method in brief: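 TRANS format reporting activity of exogenous RXRa-Gal4 chimera in transiently transfected HepG2, 24 h exposure. Reporter transcripts quantified by RT-PCR with capillary electrophoresis, with gain of signal scored relative to DMSO.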

[3] = target: human Retinoid X Receptor beta (RXRb), RXRB (gene 6257) (UniProt P28702); assay: ATG_RXRb_TRANS: Attagene TRANS-FACTORIAL HepG2 Assay for human Retinoid X Receptor beta (RXRb) (AID 2283013; active = hit-call score of the fitted dose curve at least 0.9, where 1 is the maximum)
Method in brief: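 Readout is reporter transcript induction after 24 h dosing. It is measured by RT-PCR of total RNA followed by fluorescent capillary electrophoresis. HepG2 liver cells carry transfected multiple reporter units driven by an exogenous RXRb-Gal4 fusion; activity is relative to DMSO.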

[4] = target: human Thyroid Receptor alpha (THRa1), THRA (gene 7067) (UniProt P10827); assay: ATG_THRa1_TRANS: Attagene TRANS-FACTORIAL HepG2 Assay for human Thyroid Receptor alpha (THRa1) (AID 2283014; active = hit-call score of the fitted dose curve at least 0.9, where 1 is the maximum)
Method in brief: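 Measured here is mRNA from a GAL4-UAS reporter in transfected HepG2 cells carrying a Gal4-fused receptor, 24 h post-dose. DMSO served as negative control and baseline.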

[5] = read-out: E-selectin (Homo sapiens) (UniProt P16581); assay: BSK_3C_Eselectin: BioMAP Diversity Plus: 3C Assay for Eselectin Biomarker Activity (AID 2283015); settings: primary human endothelial cells (HUVEC); actives raise or lower the signal
Method in brief: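 Endpoint derived by bidirectional fitting against DMSO vehicle; signal is ELISA-detected E-selectin from primary HUVEC at 24 h post-dosing, with parallel SRB staining (0.1% SRB, 560 nm) flagging cytotoxicity.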

[6] = read-out: Interleukin-1 alpha (IL1a), IL1A (gene 3552); assay: BSK_BE3C_IL1a: BioMAP Diversity Plus: BE3C Assay for Interleukin-1 alpha (IL1a) Biomarker Activity (AID 2283016); settings: primary human bronchial epithelial cells; actives raise or lower the signal
Method in brief: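 IL-1a measured by ELISA after 24 h treatment of human primary bronchial epithelial cells, with gain or loss of signal fitted versus DMSO. Parallel cultures stained with SRB gauge overt cytotoxicity.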

[7] = read-out: Monocyte Chemoattractant Protein-1 (MCP1), CCL2 (gene 6347); assay: BSK_3C_MCP1: BioMAP Diversity Plus: 3C Assay for Monocyte Chemoattractant Protein-1 (MCP1) Biomarker Activity (AID 2283017); settings: primary human endothelial cells (HUVEC); actives raise or lower the signal
Method in brief: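 Using human vascular primary endothelium, researchers measured MCP-1 by ELISA 24 h after treatment, with DMSO serving as negative control for bidirectional fitting.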

[8] = read-out: Monocyte Chemoattractant Protein-1 (MCP1), CCL2 (gene 6347); assay: BSK_4H_MCP1: BioMAP Diversity Plus: 4H Assay for Monocyte Chemoattractant Protein-1 (MCP1) Biomarker Activity (AID 2283018); settings: primary human endothelial cells (HUVEC); actives raise or lower the signal
Method in brief: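 ELISA of MCP-1 (CCL2) 24 h after chemical dosing of HUVEC in the BioMAP 4H system. Gain or loss versus DMSO fitted; parallel SRB staining (560 nm) tracked overt cytotoxicity.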

[9] = read-out: Human Leukocyte Antigen - DR isotype (HLADR), HLA-DRA (gene 3122); assay: BSK_3C_HLADR: BioMAP Diversity Plus: 3C Assay for Human Leukocyte Antigen - DR isotype (HLADR) Biomarker Activity (AID 2283019); settings: primary human endothelial cells (HUVEC); actives raise or lower the signal
Method in brief: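 Compound added to primary HUVEC cultures, 24 h incubation, then HLA-DR determined by ELISA; endpoint derived by bidirectional fitting relative to DMSO negative control.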

[10] = read-out: Interleukin-8 (IL8), CXCL8 (gene 3576); assay: BSK_3C_IL8: BioMAP Diversity Plus: 3C Assay for Interleukin-8 (IL8) Biomarker Activity (AID 2283020); settings: primary human endothelial cells (HUVEC); actives raise or lower the signal
Method in brief: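 IL-8 was measured by ELISA in HUVEC cultures 24 h after chemical dosing, with gain or loss of signal fitted relative to DMSO. Parallel SRB total-protein staining tracked overt cytotoxicity.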

[11] = read-out: Monokine induced gamma interferon (MIG), CXCL9 (gene 4283); assay: BSK_3C_MIG: BioMAP Diversity Plus: 3C Assay for Monokine induced gamma interferon (MIG) Biomarker Activity (AID 2283021); settings: primary human endothelial cells (HUVEC); actives raise or lower the signal;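 for AC50: MIG protein level measured by immunoassay in the treated endothelial cultures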
Method in brief: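 ELISA measurement of MIG in human umbilical vein endothelial cells 24 h after treatment. Cytotoxicity tracked by SRB staining in parallel cultures; gain or loss of signal fitted relative to DMSO.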

[12] = BSK_3C_SRB: Viability Assessment in the BioMAP Diversity Plus: 3C Assay (AID 2283023); settings: primary human endothelial cells (HUVEC);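 note: fitted both ways against DMSO so a hit may be signal rise or drop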
Method in brief: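 Overt cytotoxicity is gauged in parallel confluent HUVEC cultures by SRB total-protein staining at the time of biomarker measurement, 24 h after dosing. Gain or loss of signal is fitted versus DMSO.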

[13] = read-out: Matrix Metallopeptidase 1 (MMP1), MMP1 (gene 4312); assay: BSK_BE3C_MMP1: BioMAP Diversity Plus: BE3C Assay for Matrix Metallopeptidase 1 (MMP1) Biomarker Activity (AID 2283024); settings: primary human bronchial epithelial cells; actives raise or lower the signal
Method in brief: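 ELISA measurement of MMP-1 after 24 h compound exposure of primary human bronchial epithelial cells. Changes in either direction fitted relative to DMSO; parallel SRB staining checked overt cytotoxicity.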

[14] = BSK_3C_Vis: BioMAP Diversity Plus: 3C Assay for Morphology Visualization (AID 2283025); settings: primary human endothelial cells (HUVEC);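 note: fitted both ways so gain or loss versus DMSO counts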;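 for AC50: light microscopy image of cell morphology used as background control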
Method in brief: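 Light-microscopy visualization of HUVEC cultures at 24 h post-treatment, with DMSO as baseline for bidirectional fitting.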

[15] = read-out: Pselectin, SELP (gene 6403); assay: BSK_4H_Pselectin: BioMAP Diversity Plus: 4H Assay for Pselectin Biomarker Activity (AID 2283026); settings: primary human endothelial cells (HUVEC); actives raise or lower the signal
Method in brief: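 ELISA of surface P-selectin on HUVEC, 24 h after dosing, with parallel SRB staining (0.1% after 10% TCA fixation, 560 nm) for overt cytotoxicity. Activity fitted in both directions relative to DMSO.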

[16] = BSK_4H_SRB: Viability Assessment in the BioMAP Diversity Plus: 4H Assay (AID 2283027); settings: primary human endothelial cells (HUVEC);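 note: cells exposed to compound for 24 h before staining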;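 for AC50: curves fitted both ways versus DMSO so AC50 may be loss or gain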
Method in brief: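 Cytotoxicity read-out in primary human endothelial cells: after 24 h compound exposure, cells were TCA-fixed (10%), stained with 0.1% SRB and absorbance taken at 560 nm. Values fitted in both directions relative to DMSO.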

[17] = BSK_BE3C_SRB: Viability Assessment in the BioMAP Diversity Plus: BE3C Assay (AID 2283028); settings: primary human bronchial epithelial cells;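 for AC50: fitted both ways so AC50 may mark signal gain or loss versus DMSO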
Method in brief: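 SRB total-protein staining (0.1%, after TCA fixation) of chemically dosed human bronchial epithelial primary cells at 24 h; DMSO serves as the negative control for bidirectional curve fitting.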

[18] = read-out: Urokinase-type plasminogen activator receptor (uPAR), PLAUR (gene 5329); assay: BSK_4H_uPAR: BioMAP Diversity Plus: 4H Assay for Urokinase-type plasminogen activator receptor (uPAR) Biomarker Activity (AID 2283030); settings: primary human endothelial cells (HUVEC); actives raise or lower the signal
Method in brief: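 Endpoint derived via bidirectional curve fitting against DMSO baseline; readout was ELISA detection of uPAR on umbilical vein endothelial cells at 24 h post-treatment, with SRB-stained parallel cultures assessing cytotoxicity.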

[19] = target: human Vitamin D Receptor (VDR), VDR (gene 7421) (UniProt P11473); assay: ATG_VDR_TRANS: Attagene TRANS-FACTORIAL HepG2 Assay for human Vitamin D Receptor (VDR) (AID 2283022; active = hit-call score of the fitted dose curve at least 0.9, where 1 is the maximum)
Method in brief: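 Multiplexed TRANS reporter in HepG2; 24 h treatment; reporter mRNA by RT-PCR plus capillary electrophoresis; upregulation scored relative to DMSO.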

[20] = read-out: Thrombomodulin, THBD (gene 7056); assay: BSK_3C_Thrombomodulin: BioMAP Diversity Plus: 3C Assay for Thrombomodulin Biomarker Activity (AID 2283029); settings: primary human endothelial cells (HUVEC); actives raise or lower the signal
Method in brief: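 ELISA measurement of thrombomodulin on HUVEC surface 24 h after chemical dosing; activity fitted in both directions relative to DMSO vehicle.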

Measured: AC50

E-selectin (Homo sapiens), sequence (P16581 whole entry, looked up): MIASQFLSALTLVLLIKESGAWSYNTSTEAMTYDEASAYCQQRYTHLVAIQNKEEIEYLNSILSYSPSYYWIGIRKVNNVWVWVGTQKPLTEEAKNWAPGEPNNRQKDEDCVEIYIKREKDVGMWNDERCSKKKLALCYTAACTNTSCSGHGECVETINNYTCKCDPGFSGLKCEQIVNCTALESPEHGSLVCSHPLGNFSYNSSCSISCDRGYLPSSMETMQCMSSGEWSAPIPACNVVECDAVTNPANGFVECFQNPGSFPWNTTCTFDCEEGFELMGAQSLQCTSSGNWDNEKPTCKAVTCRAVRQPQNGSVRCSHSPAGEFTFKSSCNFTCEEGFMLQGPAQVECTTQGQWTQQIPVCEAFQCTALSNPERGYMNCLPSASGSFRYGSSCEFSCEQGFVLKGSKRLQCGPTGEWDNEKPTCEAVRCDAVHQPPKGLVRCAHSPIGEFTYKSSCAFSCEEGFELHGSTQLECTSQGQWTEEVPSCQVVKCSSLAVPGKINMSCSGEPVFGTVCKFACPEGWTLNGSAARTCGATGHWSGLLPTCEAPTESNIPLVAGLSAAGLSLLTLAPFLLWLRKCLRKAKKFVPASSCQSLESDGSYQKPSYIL
human RAR-related Orphan Receptor gamma (RORg), RORC (gene 6097), sequence (P51449 whole entry, looked up, the tested form may be a part): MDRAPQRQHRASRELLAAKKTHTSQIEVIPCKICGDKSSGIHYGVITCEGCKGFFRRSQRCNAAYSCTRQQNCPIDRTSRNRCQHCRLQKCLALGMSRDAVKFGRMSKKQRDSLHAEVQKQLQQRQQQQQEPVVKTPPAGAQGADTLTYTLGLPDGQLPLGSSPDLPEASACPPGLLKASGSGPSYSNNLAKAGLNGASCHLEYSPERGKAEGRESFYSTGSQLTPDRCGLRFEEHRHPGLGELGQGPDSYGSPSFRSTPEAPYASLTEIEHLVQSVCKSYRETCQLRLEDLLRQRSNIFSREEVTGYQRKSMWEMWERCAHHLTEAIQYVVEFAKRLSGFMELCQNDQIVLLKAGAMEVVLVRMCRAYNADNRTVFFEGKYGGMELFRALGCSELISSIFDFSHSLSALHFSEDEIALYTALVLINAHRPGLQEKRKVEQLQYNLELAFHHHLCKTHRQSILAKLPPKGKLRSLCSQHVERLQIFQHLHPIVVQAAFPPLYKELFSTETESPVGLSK
human Retinoid X Receptor beta (RXRb), RXRB (gene 6257), sequence (P28702 whole entry, looked up, the tested form may be a part): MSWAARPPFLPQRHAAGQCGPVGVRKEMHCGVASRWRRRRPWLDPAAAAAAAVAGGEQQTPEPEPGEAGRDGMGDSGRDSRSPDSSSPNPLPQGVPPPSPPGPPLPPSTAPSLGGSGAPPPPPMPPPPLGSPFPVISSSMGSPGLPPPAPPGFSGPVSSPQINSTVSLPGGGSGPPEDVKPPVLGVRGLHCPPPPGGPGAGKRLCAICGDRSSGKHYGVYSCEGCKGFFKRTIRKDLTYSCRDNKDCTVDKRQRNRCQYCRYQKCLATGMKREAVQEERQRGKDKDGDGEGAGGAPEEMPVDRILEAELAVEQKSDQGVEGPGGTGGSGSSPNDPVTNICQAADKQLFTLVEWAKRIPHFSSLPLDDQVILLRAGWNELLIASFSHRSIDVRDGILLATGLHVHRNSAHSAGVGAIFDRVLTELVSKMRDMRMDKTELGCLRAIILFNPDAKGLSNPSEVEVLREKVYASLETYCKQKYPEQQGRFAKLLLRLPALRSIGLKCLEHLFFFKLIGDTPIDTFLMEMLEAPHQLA
Retinoic acid receptor RXR-alpha (Homo sapiens), sequence (P19793 whole entry, looked up, the tested form may be a part): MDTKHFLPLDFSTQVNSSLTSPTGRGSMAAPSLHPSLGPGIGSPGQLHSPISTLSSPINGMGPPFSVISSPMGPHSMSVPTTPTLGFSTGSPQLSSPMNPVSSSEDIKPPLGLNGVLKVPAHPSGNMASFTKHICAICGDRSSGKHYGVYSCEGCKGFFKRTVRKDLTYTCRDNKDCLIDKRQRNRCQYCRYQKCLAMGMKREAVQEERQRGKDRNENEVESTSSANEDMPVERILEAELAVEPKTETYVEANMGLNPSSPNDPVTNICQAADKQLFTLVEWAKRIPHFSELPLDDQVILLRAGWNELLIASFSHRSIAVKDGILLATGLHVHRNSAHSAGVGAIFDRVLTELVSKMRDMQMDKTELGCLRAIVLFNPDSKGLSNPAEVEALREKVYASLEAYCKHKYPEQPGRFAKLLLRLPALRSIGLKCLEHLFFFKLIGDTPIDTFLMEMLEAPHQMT
human Vitamin D Receptor (VDR), VDR (gene 7421), sequence (P11473 whole entry, looked up): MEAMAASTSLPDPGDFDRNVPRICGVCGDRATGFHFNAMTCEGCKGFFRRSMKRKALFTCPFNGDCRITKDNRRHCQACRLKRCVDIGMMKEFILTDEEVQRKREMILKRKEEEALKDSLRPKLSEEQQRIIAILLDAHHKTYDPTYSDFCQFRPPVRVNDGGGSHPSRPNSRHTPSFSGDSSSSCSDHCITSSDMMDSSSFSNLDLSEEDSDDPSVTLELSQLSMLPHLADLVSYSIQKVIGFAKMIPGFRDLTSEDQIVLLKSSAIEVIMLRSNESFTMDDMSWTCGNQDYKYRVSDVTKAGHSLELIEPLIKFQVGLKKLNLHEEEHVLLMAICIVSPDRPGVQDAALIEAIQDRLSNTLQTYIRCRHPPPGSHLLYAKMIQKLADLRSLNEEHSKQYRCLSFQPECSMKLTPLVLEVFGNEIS
human Thyroid Receptor alpha (THRa1), THRA (gene 7067), sequence (P10827 whole entry, looked up, the tested form may be a part): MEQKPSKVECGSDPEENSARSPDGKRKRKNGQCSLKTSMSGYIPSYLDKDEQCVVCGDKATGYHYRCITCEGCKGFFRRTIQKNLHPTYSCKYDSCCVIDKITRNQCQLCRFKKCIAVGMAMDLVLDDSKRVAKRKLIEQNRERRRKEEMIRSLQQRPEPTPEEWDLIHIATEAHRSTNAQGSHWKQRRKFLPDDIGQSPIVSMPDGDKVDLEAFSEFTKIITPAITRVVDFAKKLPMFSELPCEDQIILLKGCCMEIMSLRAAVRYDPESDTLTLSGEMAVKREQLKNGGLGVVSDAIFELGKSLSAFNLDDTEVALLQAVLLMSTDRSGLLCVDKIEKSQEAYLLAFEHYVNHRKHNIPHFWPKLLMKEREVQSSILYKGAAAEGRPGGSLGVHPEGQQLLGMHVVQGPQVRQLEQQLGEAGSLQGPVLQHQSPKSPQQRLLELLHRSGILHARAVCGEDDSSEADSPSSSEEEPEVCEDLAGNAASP

CCCCC(CC)COC(=O)c1ccccc1C(=O)OCC(CC)CCCC (stereo not given)
active: [8] 14 µM | [9] 15.5 µM | [12] 10.5 µM | [14] 39 µM | [15] 15.6 µM | [17] 11 µM
not listed: [19] | [20]
inactive: all other assays above

CCCCOC(=O)c1ccccc1C(=O)OCCCC
inactive: [1] | [2] | [3] | [5] | [6] | [7] | [8] | [9] | [10] | [11] | [19] | [12] | [13] | [14] | [15] | [16] | [17] | [20] | [18]
active: [3] 64.6 µM and 65.2 µM and 68.9 µM | [4] 39.6 µM and 35.1 µM and 2.44 µM | [8] 26.4 µM | [12] 15.2 µM

CCOC(=O)C(Cl)Cc1cc(-n2nc(C)n(C(F)F)c2=O)c(F)cc1Cl (stereo not given)
active: [9] 9.55 µM
not listed: [20]
inactive: all other assays above

OC(c1ccc(Cl)cc1)(c1cncnc1)c1ccccc1Cl (stereo not given)
active: [8] 16.6 µM | [9] 10.8 µM | [12] 26 µM | [14] 9.8 µM | [15] 23.9 µM | [18] 18.3 µM
not listed: [20]
inactive: all other assays above

CCCN(CCC)c1c([N+](=O)[O-])cc(S(N)(=O)=O)cc1[N+](=O)[O-]
inactive: [1] | [2] | [3] | [4] | [19] | [20]
active: [5] 37.1 µM [middle of 4 runs] | [6] 39.6 µM [middle of 4 runs] | [7] 36 µM [middle of 4 runs] | [8] 34.4 µM [middle of 4 runs] | [9] 38.6 µM [middle of 4 runs] | [10] 34.2 µM [middle of 4 runs] | [11] 39 µM and 41.1 µM and 35.7 µM | [19] 61.2 µM | [12] 31.3 µM [middle of 4 runs] | [13] 36 µM [middle of 4 runs] | [14] 41 µM and 41.8 µM and 16.3 µM | [15] 34.2 µM [middle of 4 runs] | [16] 32.3 µM [middle of 4 runs] | [17] 34.3 µM [middle of 4 runs] | [18] 33 µM [middle of 4 runs]

Source: PubChem BioAssay (EPA / NIEHS)
